Compounds without any hit were thinned out: in the full panel of roughly 79,000, 15% have a hit. Unmarked numbers belong to inactive results. The source made the active and inactive calls. Cut-off read from the data, not from the text of the source: active = growth inhibition above about 70%; inactive = the rest.
How the values were obtained:
[1] = NCI Yeast Anticancer Drug Screen. Data for the rad52 strain (AID 147);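 note: 0% = growth of vehicle-treated control cultures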; conditions: S. cerevisiae rad52 mutant growth inhibition, hits give high values
Summary of the method: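 DNA repair-defective yeast; compound exposure; growth scored against vehicle controls.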

[2] = NCI Yeast Anticancer Drug Screen. Data for the wt1 strain (AID 149);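 note: 0% = growth of vehicle-treated wt1 cultures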; conditions: S. cerevisiae wt1 strain (SPY 50644) growth inhibition, hits give high values
Summary of the method: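 Each compound is tested on wt1 yeast and the loss of growth versus vehicle gives the inhibition value.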

[3] = NCI Yeast Anticancer Drug Screen. Data for the rad50EPP+ strain (AID 151);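 note: 0% = growth of vehicle-treated control cultures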; conditions: S. cerevisiae rad50 mutant strain, hits give high values
Summary of the method: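 rad50EPP+ yeast treated with test compounds. Readout: growth vs vehicle control.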

[4] = NCI Yeast Anticancer Drug Screen. Data for the mgt1 strain (AID 153); conditions: S. cerevisiae mgt1 mutant growth inhibition, hits give high values
Summary of the method: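 Growth inhibition relative to vehicle controls was scored for the mgt1 yeast strain after compound exposure.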

[5] = NCI Yeast Anticancer Drug Screen. Data for the rad50 strain (AID 155);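 note: 0% = growth of vehicle-only cultures of the same strain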; conditions: S. cerevisiae rad50 strain growth inhibition, hits give high values
Summary of the method: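 Vehicle-treated cultures provide the reference for the growth inhibition reported for compound-exposed, repair-deficient yeast.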

[6] = NCI Yeast Anticancer Drug Screen. Data for the rad14 strain (AID 159);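 note: 0% = growth of vehicle-treated control cultures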; conditions: S. cerevisiae rad14 strain growth inhibition, hits give high values
Summary of the method: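 Inhibition of growth is reported for a repair-deficient yeast mutant following compound treatment, calculated relative to cultures that received vehicle.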

[7] = NCI Yeast Anticancer Drug Screen. Data for the sgs1 mgt1 strain (AID 161);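 note: 0% = growth of cultures given vehicle only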; conditions: S. cerevisiae sgs1 mgt1 strain, hits give high values
Summary of the method: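 Growth of a repair-deficient yeast mutant was monitored after compound treatment and expressed as inhibition relative to vehicle-treated cultures.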

[8] = NCI Yeast Anticancer Drug Screen. Data for the CLN2oe strain (AID 163);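 note: 0% = growth of vehicle-only control cultures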; conditions: S. cerevisiae CLN2oe strain, hits give high values
Summary of the method: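 Compound-treated yeast; growth vs vehicle ctrl = % inhibition. Genetically altered strain (cell-cycle control).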

[9] = NCI Yeast Anticancer Drug Screen. Data for the cln2 rad14 strain (AID 165);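 note: 0% = growth equal to vehicle treated cultures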; conditions: S. cerevisiae cln2 rad14 strain, hits give high values
Summary of the method: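 Growth inhibition, relative to vehicle-treated controls, is the read-out. The test organism is a yeast strain with defined genetic alterations, cln2 rad14.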

[10] = NCI Yeast Anticancer Drug Screen. Data for the bub3 strain (AID 167); conditions: S. cerevisiae bub3 mutant strain, hits give high values
Summary of the method: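 Mutant yeast screening strain plus compound; vehicle-treated cultures serve as the 0% inhibition reference.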

[11] = NCI Yeast Anticancer Drug Screen. Data for the wt2 strain (AID 169); conditions: S. cerevisiae wt2 strain growth inhibition, hits give high values
Summary of the method: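 Compound exposure of yeast; growth compared with vehicle controls; inhibition reported.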

[12] = NCI Yeast Anticancer Drug Screen. Data for the mlh1 strain (AID 171);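 note: 0% = growth of vehicle-treated control cultures of the same strain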; conditions: S. cerevisiae mlh1 strain growth inhibition, hits give high values
Summary of the method: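 Compounds are applied to a genetically altered yeast strain, and its growth is compared with that of vehicle-treated cultures to give percent inhibition.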

[13] = NCI Yeast Anticancer Drug Screen. Data for the sgs1 strain (AID 173);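 note: 0% = growth of vehicle-only control cultures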; conditions: S. cerevisiae sgs1 mutant, hits give high values
Summary of the method: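 Compounds applied to genetically altered yeast; growth compared with vehicle-treated cultures to give % inhibition.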

[14] = NCI Yeast Anticancer Drug Screen. Data for the mlh1 rad18 strain (AID 175); conditions: S. cerevisiae mlh1 rad18 strain growth inhibition, hits give high values
Summary of the method: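 Cells of a genetically altered yeast strain, deficient in DNA damage repair, were treated with compound. Their growth was then compared with that of vehicle-treated cultures to give inhibition.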

[15] = NCI Yeast Anticancer Drug Screen. Data for the rad18 strain (AID 177); conditions: S. cerevisiae rad18 mutant growth inhibition, hits give high values
Summary of the method: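 Compounds are applied to a repair-deficient yeast strain, and growth is compared with that of vehicle-treated cultures to give percent inhibition.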

[16] = at 5.0 µM (retest, dose inferred, filed as 0.5)
[17] = at 50.0 µM (retest, dose inferred, filed as 5.0)

For `C[C@@]12CCC(=O)C=C1CC[C@H]1C2=CC[C@]2(C)C1CC[C@@]2(C)O` (stereo not given in full), the growth inhibition ([1]; at 1.2 µM) was -12%, the growth inhibition ([1]; at 3.7 µM) was -3% and the growth inhibition ([1]; at 11.0 µM) was -4%. For the same compound, the growth inhibition ([1]; at 33.0 µM) was 69%, the growth inhibition ([1]; at 100.0 µM) was 91% (active) and the growth inhibition ([2]; at 1.2 µM) was -13%. The growth inhibition ([2]; at 3.7 µM) was -26%, the growth inhibition ([2]; at 11.0 µM) was -23% and the growth inhibition ([2]; at 33.0 µM) was 54%. For the same compound, the growth inhibition ([2]; at 100.0 µM) was 91% (active), the growth inhibition ([3]; at 1.2 µM) was -1% and the growth inhibition ([3]; at 3.7 µM) was -6%. It also gave a growth inhibition ([3]; at 11.0 µM) of -8%, a growth inhibition ([3]; at 33.0 µM) of -12% and a growth inhibition ([3]; at 100.0 µM) of 1%. The growth inhibition ([4]; at 1.2 µM) was 12%, the growth inhibition ([4]; at 3.7 µM) was 19% and the growth inhibition ([4]; at 11.0 µM) was 38%. For the same compound, the growth inhibition ([4]; at 33.0 µM) was 86% (active), the growth inhibition ([4]; at 100.0 µM) was 96% (active) and the growth inhibition ([5]; at 1.2 µM) was 1%. It also gave a growth inhibition ([5]; at 3.7 µM) of 7%, a growth inhibition [5, 16] of 27% and a growth inhibition ([5]; at 11.0 µM) of 5%. For the same compound, the growth inhibition ([5]; at 33.0 µM) was 63%, the growth inhibition [5, 17] was 60% and the growth inhibition ([5]; at 50.0 µM) was 74.2% (active). For the same compound, the growth inhibition ([5]; at 100.0 µM) was 85% (active), the growth inhibition ([6]; at 1.2 µM) was -22% and the growth inhibition ([6]; at 3.7 µM) was -25%. For the same compound, the growth inhibition ([6]; at 11.0 µM) was -10%, the growth inhibition ([6]; at 33.0 µM) was 70% (active) and the growth inhibition ([6]; at 100.0 µM) was 92% (active). For the same compound, the growth inhibition [7, 16] was -27%, the growth inhibition [7, 17] was 78% (active) and the growth inhibition ([7]; at 50.0 µM) was 77.5% (active). For the same compound, the growth inhibition ([8]; at 1.2 µM) was 32%, the growth inhibition ([8]; at 3.7 µM) was -2% and the growth inhibition ([8]; at 11.0 µM) was 0%. For the same compound, the growth inhibition ([8]; at 33.0 µM) was 75% (active), the growth inhibition ([8]; at 100.0 µM) was 93% (active) and the growth inhibition [9, 16] was 46%. The growth inhibition [9, 17] was 30%, the growth inhibition ([9]; at 50.0 µM) was 56.9% and the growth inhibition ([10]; at 1.2 µM) was -1%. For the same compound, the growth inhibition ([10]; at 3.7 µM) was 19%, the growth inhibition [10, 16] was -28% and the growth inhibition ([10]; at 11.0 µM) was 28%. For the same compound, the growth inhibition ([10]; at 33.0 µM) was 80% (active), the growth inhibition [10, 17] was 54% and the growth inhibition ([10]; at 50.0 µM) was 75.5% (active). The growth inhibition ([10]; at 100.0 µM) was 96% (active), the growth inhibition ([11]; at 1.2 µM) was -26% and the growth inhibition ([11]; at 3.7 µM) was -19%. For the same compound, the growth inhibition ([11]; at 11.0 µM) was -18%, the growth inhibition ([11]; at 33.0 µM) was 64% and the growth inhibition ([11]; at 100.0 µM) was 92% (active). The growth inhibition ([12]; at 1.2 µM) was -27%, the growth inhibition ([12]; at 3.7 µM) was -11% and the growth inhibition ([12]; at 11.0 µM) was 4%. For the same compound, the growth inhibition ([12]; at 33.0 µM) was 63%, the growth inhibition ([12]; at 100.0 µM) was 90% (active) and the growth inhibition ([13]; at 1.2 µM) was 1%. The growth inhibition ([13]; at 3.7 µM) was -6%, the growth inhibition ([13]; at 11.0 µM) was 14% and the growth inhibition ([13]; at 33.0 µM) was 72% (active). The growth inhibition ([13]; at 100.0 µM) was 91% (active), the growth inhibition [14, 16] was 25% and the growth inhibition [14, 17] was 58%. It also gave a growth inhibition ([14]; at 50.0 µM) of 50.5%, a growth inhibition ([15]; at 1.2 µM) of -2% and a growth inhibition ([15]; at 3.7 µM) of 0%. For the same compound, the growth inhibition ([15]; at 11.0 µM) was 10%, the growth inhibition ([15]; at 33.0 µM) was 76% (active) and the growth inhibition ([15]; at 100.0 µM) was 92% (active).

— PubChem BioAssay (NCI)
